# According to PubChem BioAssay:
# Several values for one entry are separate records, joined by “and”; a condition that tells them apart may be missing. Equal entries are not always repeated. For some of these results: Entries with a potency or affinity are not part of this list. Activity calls are given as the source filed them. Unless noted, no rule for the calls is given here.
# Experiments:
# [1] = P. berghei load reduction in hepatocytes – cell-based, HepG2, luciferase luminescence, HepG2 viability, primary screen (AID 624349; in the data active = parasite load remaining mostly below about 12%, no sharp cut-off; inactive = mostly above about 10%;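 also: 100% = mean of DMSO negative control wells on the same plate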); conditions: P. berghei liver stage in HepG2, luciferase luminescence, concentration not given here; parasite load remaining: stronger effect = lower value; viability: measured here: HepG2 viability without parasites
# [2] = EMT-state selective cytotoxicity in co-culture – imaging, PC-3E GFP, TEM4-18 mCherry, primary screen (AID 1345086;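 active = compounds killing one labelled cell type while sparing the other, by normalised counts and ratio limits, not self-fluorescent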;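 as to all read-outs here: cells exposed to compound for 72 h before imaging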;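 as to red/green cell ratio (normalised): normalised mesenchymal count divided by normalised epithelial count so high means epithelial killing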); conditions: PC-3E GFP / TEM4-18 mCherry co-culture, imaging cell counts, at 1 µM; for red/green cell ratio (normalised): actives lie on both sides
# [3] = viability loss with induced miR-34 in A549 – imaging, A549 dox-inducible miR-34, nuclei and caspase counts, primary screen (AID 1347080;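 active = compounds whose cell count with miR-34 switched on is under 0.7 times the count with it off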); conditions: A549 miR-34 inducible, Hoechst nuclei count, 48 h
# [4] = compounds altering circadian rhythm period length – cell-based, LOPAC library, luminescence reporter (AID 2774); conditions: circadian reporter cells, at 7 µM, actives lie on both sides;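 also: values are relative to mean of DMSO wells on each plate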
# [5] = test system: Hepatitis C virus NS3 helicase; experiment: blockers of NS3h binding to ssDNA – biochemical, fluorescence polarization, LOPAC1280 library, primary screen (AID 687035; in the data active = inhibition above about 37%); conditions: Purified HCV NS3 helicase, Cy5-dT15 ssDNA binding fluorescence polarization; stronger effect = higher value; concentration not given here
# [6] = compounds altering Cy5-DNA-NS3h complex signal – biochemical, LOPAC1280, artefact control for HCV NS3 helicase inhibitor project (AID 687037); conditions: Cy5-DNA-NS3h complex fluorescence interference counterscreen
# [7] = test system: Aerobactin synthetase IucA (Klebsiella pneumoniae); experiment: inhibition of K. pneumoniae IucA enzyme – biochemical, Tocris library, absorbance (AID 1345561); conditions: purified IucA enzyme assay, absorbance (OD) read-out; stronger effect = lower value;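 tested at 8 µM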;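 also: 100% = enzyme without compound and 0% = no enzyme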
# [8] = test system: Aerobactin synthetase IucA (Klebsiella pneumoniae, hypervirulent); experiment: biochemical IucA inhibition screen of LOPAC library by absorbance (AID 1346212); conditions: IucA enzyme assay, absorbance (OD) readout; stronger effect = lower value;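 tested at 8 µM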;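 also: 100% = no compound wells and 0% = no enzyme wells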
# [9] = galactose survival enhancers in mitochondrial complex I cybrids – cell-based, galactose medium, ATP luminescence, primary screen (AID 1645843;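 active = z-score of at least 1.8 in each of two replicates, scored against plate mean and spread of sample wells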;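 also: positive z means more ATP and so rescue of galactose-driven cybrid death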); conditions: complex I mutant cybrid cells, 72 h, stronger effect = higher value
# [10] = target: Mitogen-activated protein kinase 7 (Homo sapiens) (UniProt Q13164); experiment: Gal4-ERK5 driven luciferase induction – cell-based, HTS, primary screen (AID 1508626;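 active = luciferase signal above three times the same-plate solvent-only control wells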;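 also: luciferase driven by Gal4-ERK5 fusion binding five Gal4 sites before minimal TATA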); conditions: HeLa Gal4-ERK5 transactivation, 18 h, at 5 µM, stronger effect = higher value
# Sequence of Mitogen-activated protein kinase 7 (Homo sapiens) (Q13164 whole entry, looked up, the tested form may be a part): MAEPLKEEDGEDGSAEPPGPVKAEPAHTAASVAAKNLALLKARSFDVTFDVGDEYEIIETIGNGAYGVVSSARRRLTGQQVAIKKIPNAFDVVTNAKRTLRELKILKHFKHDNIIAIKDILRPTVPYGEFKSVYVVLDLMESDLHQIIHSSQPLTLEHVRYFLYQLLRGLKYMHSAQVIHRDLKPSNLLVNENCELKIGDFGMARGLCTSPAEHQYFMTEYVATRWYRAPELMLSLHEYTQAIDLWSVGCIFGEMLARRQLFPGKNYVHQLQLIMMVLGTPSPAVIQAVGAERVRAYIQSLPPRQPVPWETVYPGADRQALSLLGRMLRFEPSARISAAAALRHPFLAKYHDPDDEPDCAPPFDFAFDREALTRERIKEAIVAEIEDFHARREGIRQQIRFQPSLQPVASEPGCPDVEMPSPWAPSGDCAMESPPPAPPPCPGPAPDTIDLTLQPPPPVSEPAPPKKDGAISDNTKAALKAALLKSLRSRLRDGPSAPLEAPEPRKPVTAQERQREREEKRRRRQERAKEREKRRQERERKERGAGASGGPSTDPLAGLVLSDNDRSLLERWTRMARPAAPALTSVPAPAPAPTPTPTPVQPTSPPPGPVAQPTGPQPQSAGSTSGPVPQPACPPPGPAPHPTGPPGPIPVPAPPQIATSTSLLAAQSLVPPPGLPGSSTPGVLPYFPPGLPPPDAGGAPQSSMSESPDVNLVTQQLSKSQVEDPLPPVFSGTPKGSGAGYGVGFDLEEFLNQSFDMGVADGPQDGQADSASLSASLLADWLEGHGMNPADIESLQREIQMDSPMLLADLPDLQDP
# [11] = test system: Aerobactin synthetase IucA (Klebsiella pneumoniae hvKP1); experiment: IucA enzyme inhibition, primary screen, biochemical, Spectrum library (AID 1346200); conditions: malachite green pyrophosphate, A620, at 8 µM, stronger effect = lower value;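 also: 100% = wells without compound and 0% = wells lacking enzyme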
# [12] = compounds altering viability of human ES cells (AID 493140); conditions: human embryonic stem cell survival screen; stronger effect = higher value;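 also: cells exposed to compounds for four days before counting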
# [13] = blockers of cellular phospholipid synthesis – cell-based, LOPAC library, screen 4, primary screen (AID 1347384); conditions: animal cells, phospholipid biosynthesis inhibition screen; at 10 µM
# [14] = MELAS cybrid and Rieske KO viability enhancers – cell-based, MELAS cybrids, Rieske KO mouse fibroblasts, CellTiter-Glo, primary screen (AID 1508586;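 active = mean z-score across replicates of 1.96 or higher in either the MELAS or the Rieske mutant cell line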;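 also: z relative to plate mean and SD of compound and empty wells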); conditions: low glucose
# [15] = yeast 75Q aggregation reduction – 75Q-TubU reporter (AID 1593); conditions: Yeast 75Q polyglutamine aggregation reporter
# [16] = restoration of touch response, mutant HTT neurons – whole organism, C. elegans mechanosensory neurons, N-terminal huntingtin (AID 1599); conditions: C. elegans polyQ-huntingtin mechanosensory neurons, stronger effect = higher value
# [17] = blockers of cytochrome c efflux from mitochondria – biochemical, purified mitochondria (AID 1603); conditions: stronger effect = lower value;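 also: mouse liver mitochondria challenged with calcium chloride; signal normalized to the plate average as 100%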
# [18] = polyglutamine aggregate formation blockers (AID 1604); conditions: polyglutamine-induced protein aggregation inhibition assay; stronger effect = higher value; tested at 2.5 µM
# [19] = glutamate transport activators, MN-1 cells, MN-1 cell line (AID 1612); conditions: MN-1 motor neuron cells, stronger effect = higher value;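 also: tested at 1 µM final; 0% = mean of DMSO vehicle wells on each plate; positive means more glutamate uptake than control and negative means less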
# [20] = 75Q-TubH aggregate inhibition, S. cerevisiae, yeast (AID 1616); conditions: S. cerevisiae 75Q-TubH polyglutamine aggregation suppression; stronger effect = higher value
# [21] = measured here: epithelial PC-3E GFP cell survival
# [22] = measured here: mesenchymal TEM4-18 mCherry cell survival
# [23] = measured here: relative caspase fold change +Dox/-Dox
# [24] = measured here: total cells with miR-34 induction, stronger effect = lower value
# [25] = measured here: total cells without miR-34 induction
# [26] = stronger effect = lower value, cell number ratio, induced over uninduced
compound,measurement,setting,value
O1[As]2O[As]3O[As]1O[As](O2)O3,parasite load remaining,[1],61.8% (inactive)
same,viability,[1],103%
same,red/green cell ratio (normalised),[2],0.77 (inactive)
same,normalised cell number,[2]; [21],1.19
same,normalised cell number,[2]; [22],0.92
same,fold change,[3]; stronger effect = lower value,0.844 (inactive)
same,fold change,[3]; [23],2.16
same,cell count,[3]; [24],11700
same,cell count,[3]; [25],13900
Oc1ccc2c3c1O[C@H]1c4[nH]c5c(c4C[C@@]4(O)[C@@H](C2)N(CC2CC2)CC[C@]314)C[C@@]1(O)[C@H]2Cc3ccc(O)c4c3[C@@]1(CCN2CC1CC1)[C@H]5O4,period change,[4],-0.025 h (inactive)
same,inhibition,[5],-2% (inactive)
same,fluorescence ratio (interference),[6],1 (inactive)
same,remaining activity,[7],103% (inactive)
same,remaining activity,[8],120% (inactive)
same,fold change,[3]; stronger effect = lower value,1.09 (inactive) and 0.956 (inactive)
same,fold change,[3]; [23],1.04 and 0.836
same,cell count,[3]; [24],10400 and 9420
same,cell count,[3]; [25],9540 and 9850
same,z-score,[9],0.855 (inactive) and 1.22 (inactive)
O=C(O)CCCO,parasite load remaining,[1],64.2% (inactive)
same,viability,[1],92.7%
same,red/green cell ratio (normalised),[2],1 (inactive)
same,normalised cell number,[2]; [21],0.91
same,normalised cell number,[2]; [22],0.91
same,fold change,[3]; stronger effect = lower value,0.926 (inactive)
same,fold change,[3]; [23],0.797
same,cell count,[3]; [24],11100
same,cell count,[3]; [25],11900
COC(=O)[C@@H]1C[C@H](OC(C)=O)C(=O)[C@H]2[C@@]1(C)CC[C@H]1C(=O)O[C@H](c3ccoc3)C[C@]21C,red/green cell ratio (normalised),[2],1.04 (inactive)
same,normalised cell number,[2]; [21],0.84
same,normalised cell number,[2]; [22],0.87
same,luciferase signal,[10],52 AU (inactive)
COC(=O)C(c1ccccc1)C1CCCCN1 (stereo unspecified),parasite load remaining,[1],51.8% (inactive)
same,viability,[1],106%
same,red/green cell ratio (normalised),[2],0.97 (inactive)
same,normalised cell number,[2]; [21],1.07
same,normalised cell number,[2]; [22],1.04
same,fold change,[3]; stronger effect = lower value,0.909 (inactive)
same,fold change,[3]; [23],3.99
same,cell count,[3]; [24],12600
same,cell count,[3]; [25],13900
same,luciferase signal,[10],44 AU (inactive)
Cc1ccc(C[N+](C)(C)C)o1,remaining activity,[7],126% (inactive)
same,activity remaining,[11],106% (inactive)
same,fold change,[3]; [26],0.971 (inactive)
same,fold change,[3]; [23],0.883
same,cell count,[3]; [24],9440
same,cell count,[3]; [25],9720
same,luciferase signal,[10],100 AU (inactive)
same,z-score,[9],0.545 (inactive)
C[C@]12N[C@H](Cc3ccccc31)c1ccccc12,period change,[4],0.055 h (inactive)
same,survival,[12],15.6 (inactive)
same,parasite load remaining,[1],44.8% (inactive) and 97.8% (inactive)
same,viability,[1],70.4% and 87.5%
same,inhibition,[5],-1% (inactive)
same,fluorescence ratio (interference),[6],1 (inactive)
same,remaining activity,[7],117% (inactive)
same,remaining activity,[8],89.7% (inactive)
same,fold change,[3]; stronger effect = lower value,1.14 (inactive) and 0.978 (inactive) and 0.959 (inactive)
same,fold change,[3]; [23],0.783 and 1.01 and 0.875
same,cell count,[3]; [24],10200 and 8980 and 9270
same,cell count,[3]; [25],8990 and 9190 and 9660
same,outcome,[13],inactive
same,z-score,"[14]; MELAS cybrid survival, CellTiter-Glo 48 h, stronger effect = higher value",0.143 (inactive)
same,z-score,"[14]; Rieske KO mouse fibroblast survival, CellTiter-Glo 72 h",0.47
same,z-score,[9],-0.205 (inactive) and 0.805 (inactive)
NCCc1c[nH]c2ccc(C(N)=O)cc12,period change,[4],-0.055 h (inactive)
same,inhibition,[5],-3% (inactive)
same,fluorescence ratio (interference),[6],1 (inactive)
same,remaining activity,[7],111% (inactive)
same,remaining activity,[8],90% (inactive)
same,fold change,[3]; stronger effect = lower value,0.977 (inactive) and 0.883 (inactive)
same,fold change,[3]; [23],1.26 and 0.923
same,cell count,[3]; [24],10000 and 7810
same,cell count,[3]; [25],10300 and 8850
same,outcome,[13],inactive
same,z-score,[9],0.31 (inactive) and 0.705 (inactive)
C[C@@H](N)Cc1cnc[nH]1,period change,[4],-0.03 h (inactive)
same,inhibition,[5],-1% (inactive)
same,fluorescence ratio (interference),[6],1 (inactive)
same,remaining activity,[7],120% (inactive)
same,remaining activity,[8],105% (inactive)
same,fold change,[3]; stronger effect = lower value,0.943 (inactive)
same,fold change,[3]; [26],1.02 (inactive)
same,fold change,[3]; [23],0.922 and 0.657
same,cell count,[3]; [24],9840 and 7980
same,cell count,[3]; [25],10400 and 7800
same,outcome,[13],inactive
same,z-score,[9],0.195 (inactive) and -0.325 (inactive)
CC(=O)O[C@H]1C[C@H](O[C@H]2[C@@H](O)C[C@H](O[C@H]3[C@@H](O)C[C@H](O[C@H]4CC[C@@]5(C)C(CCC6C5C[C@@H](O)[C@]5(C)[C@@H](C7=CC(=O)OC7)CC[C@]65O)C4)O[C@@H]3C)O[C@@H]2C)O[C@H](C)[C@H]1O[C@@H]1O[C@H](CO)[C@@H](O)[C@H](O)[C@H]1O (stereo partly specified),score,[15],1.1
same,rescue above control,[16],3.88
same,cytochrome c release ratio,[17],0.86
same,inhibition of aggregation,[18],100%
same,glutamate uptake change,[19],-5.55%
same,aggregation suppression score,[20],1.31
same,parasite load remaining,[1],31.4% (inactive) and 0.905% (inactive)
same,viability,[1],50.8% and 15.3%
same,red/green cell ratio (normalised),[2],0.22 (inactive)
same,normalised cell number,[2]; [21],0.27
same,normalised cell number,[2]; [22],0.06
same,fold change,[3]; stronger effect = lower value,0.6 (active)
same,fold change,[3]; [23],2.31
same,cell count,[3]; [24],258
same,cell count,[3]; [25],431
O=C(N[C@H]1CN2CCC1CC2)c1ccc(Cl)cc1,inhibition,[5],-1% (inactive)
same,fluorescence ratio (interference),[6],1 (inactive)
same,remaining activity,[7],93.4% (inactive)
same,remaining activity,[8],109% (inactive)
same,fold change,[3]; stronger effect = lower value,1.07 (inactive)
same,fold change,[3]; [26],0.932 (inactive)
same,fold change,[3]; [23],1.52 and 1.27
same,cell count,[3]; [24],10700 and 8830
same,cell count,[3]; [25],10000 and 9480
same,outcome,[13],inactive
same,z-score,[9],0.385 (inactive) and 0.125 (inactive)
c1ccc2sc(C3(N4CCCCC4)CCCCC3)cc2c1,period change,[4],-0.2 h (inactive)
same,inhibition,[5],-3% (inactive)
same,fluorescence ratio (interference),[6],1 (inactive)
same,remaining activity,[7],107% (inactive)
same,remaining activity,[8],110% (inactive)
same,fold change,[3]; stronger effect = lower value,0.986 (inactive)
same,fold change,[3]; [26],0.965 (inactive)
same,fold change,[3]; [23],1.78 and 0.772
same,cell count,[3]; [24],8350 and 7790
same,cell count,[3]; [25],8470 and 8070
same,outcome,[13],inactive
same,z-score,[9],-1.48 (inactive) and -1.21 (inactive)
C=CC[C@]1(O)CCC2C3CCC4=CC(=O)CCC4=C3C=C[C@@]21C (stereo partly specified),parasite load remaining,[1],26.4% (inactive)
same,viability,[1],98.9%
same,red/green cell ratio (normalised),[2],0.86 (inactive)
same,normalised cell number,[2]; [21],0.92
same,normalised cell number,[2]; [22],0.79
same,fold change,[3]; stronger effect = lower value,0.89 (inactive)
same,fold change,[3]; [23],1.39
same,cell count,[3]; [24],10300
same,cell count,[3]; [25],11500
O=C1CN=C(c2ccccc2Cl)c2cc([N+](=O)[O-])ccc2N1,score,[15],0.89
same,rescue above control,[16],-2.29
same,cytochrome c release ratio,[17],0.98
same,inhibition of aggregation,[18],52.4%
same,glutamate uptake change,[19],-25.1%
same,aggregation suppression score,[20],0.77
same,parasite load remaining,[1],52.7% (inactive)
same,viability,[1],99.8%
same,red/green cell ratio (normalised),[2],1.15 (inactive)
same,normalised cell number,[2]; [21],0.93
same,normalised cell number,[2]; [22],1.07
same,fold change,[3]; stronger effect = lower value,0.845 (inactive)
same,fold change,[3]; [23],3.3
same,cell count,[3]; [24],10900
same,cell count,[3]; [25],12900
